Measurements from PubChem BioAssay (NCATS).
“And” between values parts separate entries of the source, which are not always exact repeats. Equal values may be shown once. Results filed as inconclusive are left out. Some compounds were tested as several samples or in several runs, with calls that do not always agree. The source made the active and inactive calls. The call rests on the fitted dose curve; in most records, active means well fitted curve in the direction sought with a large enough effect; inconclusive means small, poorly fitted or top-dose-only effect, or another doubt; inactive means no such curve, though single readings can be large; an effect the other way counts as inactive or inconclusive.

Legend:
[1] = system: TAB165; assay: qHTS profiling for inhibitors of Plasmodium falciparum proliferation (AID 504749); further: nearly all actives have a fitted effect of over 60% in size; further: potency means the concentration at half of the fitted maximal effect; settings: P. falciparum in erythrocytes, SYBR Green DNA, 72 h; series mostly up to 28.7 µM
Summary of the method: (§1)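 In a 72 h erythrocytic culture (37 C, humidified, 5% CO2) at 2.5% hematocrit and 0.3% starting parasitemia, compounds were tested; SYBR Green I in detergent lysis buffer stained parasite DNA overnight.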

[2] = system: W2; assay: as above; settings: P. falciparum in erythrocytes, SYBR Green DNA, 72 h; series mostly up to 28.7 µM
Summary of the method: as §1

[3] = system: CRL-7250; assay: Cytotoxic Profiling of Annotated Libraries Using Quantitative High-Throughput Screening (AID 1296008); settings: Five cell lines viability, CellTiter-Glo ATP luminescence, 48-72 h; max response: stronger effect = lower value; further: nearly all actives have a fitted effect of over 60% in size; further: potency means the concentration at half of the fitted maximal effect; on max response: on the % scale 0 is the no-effect control and ±100 the full control effect
Summary of the method: (§2)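 Cytotoxicity was measured as CellTiter-Glo ATP luminescence, read after 10 min at room temperature. Compound treatment of the cells lasted 48 or 72 hr at 37 degrees Celsius in a qHTS format.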

[4] = system: HEK293; assay: as above; settings: Five cell lines viability, CellTiter-Glo ATP luminescence, 48-72 h; max response: stronger effect = lower value
Summary of the method: as §2

[5] = system: HaCat; assay: as above; settings: Five cell lines viability, CellTiter-Glo ATP luminescence, 48-72 h; max response: stronger effect = lower value
Summary of the method: as §2

[6] = system: KB-3-1; assay: as above; settings: Five cell lines viability, CellTiter-Glo ATP luminescence, 48-72 h; max response: stronger effect = lower value
Summary of the method: as §2

[7] = system: NIH3T3; assay: as above; settings: Five cell lines viability, CellTiter-Glo ATP luminescence, 48-72 h; max response: stronger effect = lower value
Summary of the method: as §2

[8] = system: HACAT; assay: qHTS assay to identify novel small-molecules to repurpose for Merkel cell carcinoma treatment (AID 1296009); settings: MCC and control cell lines, CellTiter-Glo viability, 72 h; further: nearly all actives have a fitted effect of over 60% in size; further: potency means the concentration at half of the fitted maximal effect; on activity change, negative = cytotoxicity: on the % scale 0 is the no-effect control and ±100 the full control effect
Summary of the method: (§3)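 Cell viability measured by CellTiter-Glo following 72 hr compound treatment at 37 degree celsius, with NPC and MIPE libraries tested in 8- and 11-point concentration series.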

[9] = system: HEK293T; assay: as above; settings: MCC and control cell lines, CellTiter-Glo viability, 72 h; at 44.8 µM (top of the series)
Summary of the method: as §3

[10] = system: MCC-13; assay: as above; settings: MCC and control cell lines, CellTiter-Glo viability, 72 h; series mostly up to 46 µM
Summary of the method: as §3

[11] = system: MCC-26; assay: as above; settings: MCC and control cell lines, CellTiter-Glo viability, 72 h; series mostly up to 46 µM
Summary of the method: as §3

[12] = system: MKL-1; assay: as above; settings: MCC and control cell lines, CellTiter-Glo viability, 72 h; series mostly up to 46 µM
Summary of the method: as §3

[13] = system: MKL-2; assay: as above; settings: MCC and control cell lines, CellTiter-Glo viability, 72 h; series mostly up to 46 µM
Summary of the method: as §3

[14] = system: UISO; assay: as above; settings: MCC and control cell lines, CellTiter-Glo viability, 72 h; series mostly up to 46 µM
Summary of the method: as §3

[15] = system: WaGa; assay: as above; settings: MCC and control cell lines, CellTiter-Glo viability, 72 h; series mostly up to 46 µM
Summary of the method: as §3

[16] = system: C33A; assay: Primary qHTS to identify gynecologic anti-cancer compounds using libraries of approved drugs and bioactive compounds (AID 1345084); settings: Gynecologic cancer cell panel viability, ATPlite luminescence, 48 h; series mostly up to 57.5 µM; further: on the % scale 0 is the no-effect control and ±100 the full control effect; nearly all actives have a fitted effect of over 55% in size
Summary of the method: (§4)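 Cytotoxicity screen measuring ATP content by luciferase luminescence. Each compound is applied at five concentrations for 48 h at 37 C with 5% CO2.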

[17] = system: CAOV3; assay: as above; settings: Gynecologic cancer cell panel viability, ATPlite luminescence, 48 h; series mostly up to 57.5 µM
Summary of the method: as §4

[18] = system: CASKI; assay: as above; settings: Gynecologic cancer cell panel viability, ATPlite luminescence, 48 h; series mostly up to 57.5 µM
Summary of the method: as §4

[19] = system: Es-2; assay: as above; settings: Gynecologic cancer cell panel viability, ATPlite luminescence, 48 h; series mostly up to 57.5 µM
Summary of the method: as §4

[20] = system: NIH3T3; assay: qHTS assay to identify novel small-molecules to repurpose for Merkel cell carcinoma treatment (AID 1296009); settings: MCC and control cell lines, CellTiter-Glo viability, 72 h; further: nearly all actives have a fitted effect of over 60% in size; further: potency means the concentration at half of the fitted maximal effect; on activity change, negative = cytotoxicity: on the % scale 0 is the no-effect control and ±100 the full control effect
Summary of the method: as §3

[21] = at 44.8 µM (top of the series) unless noted

CC(=O)Oc1ccccc1C(=O)O
inactive: Potency [1] | Potency [2] | max response [3] 0.351% and -4.5% | max response [4] 1.6% | outcome [4] | outcome [5] | max response [6] -12% and 2.14% | max response [7] 0.988% and 3.48% | outcome [8, 21] | outcome [9] | Potency [10] | Potency [11] | Potency [12] | Potency [13] | Potency [14] | Potency [15] | Potency [16] | Potency [17] | Potency [18] | Potency [19]

CC(C)OC(=O)C1=CN(C(=O)c2ccc(F)c(F)c2)CC(C)(C)c2c1[nH]c1ccccc21
inactive: max response [3] 1.22% | outcome [3] | max response [4] -9.23% and -19.6% | max response [5] -4.65% | max response [6] -6.75% and 0.0694% | max response [7] 3.45% and -0.558% | Potency [10] | Potency [11] | Potency [12] | Potency [13] | Potency [14] | Potency [15] | Potency [16] | Potency [17] | Potency [18] | Potency [19]

CCN(CC)CCCC(C)Nc1ccnc2cc(Cl)ccc12 (stereo unspecified)
inactive: max response [3] 3.49% | outcome [3] | outcome [4] | outcome [5] | max response [6] -0.795% and 2.69% | outcome [6] | max response [7] -0.66% | outcome [7] | outcome ([8]; at 9.27 µM (top of the series)) | outcome ([8]; at 17.4 µM (top of the series)) | outcome ([8]; at 44.8 µM (top of the series)) | outcome [9] | Potency [10] | Potency [11] | Potency [12] | outcome ([20]; at 9.27 µM (top of the series)) | outcome ([20]; at 44.8 µM (top of the series)) | Potency [14] | Potency [15] | Potency [16] | activity change, negative = cytotoxicity [17] -18.6% [at 11.6 µM] | activity change, negative = cytotoxicity [18] -9.21% [at 11.6 µM] | Potency [19]

COc1ccc(CCN2CCN(CCCc3ccccc3)CC2)cc1OC
active: Potency [4] 6.51 µM
inactive: outcome [3] | max response [4] -22.2% | max response [6] 0.435% and -5.04% | max response [7] 1.46% | outcome [7] | outcome [8, 21] | Potency [10] | Potency [12] | Potency [13] | outcome [20, 21] | Potency [14] | Potency [15] | Potency [16] | Potency [17] | Potency [18] | Potency [19]

Cc1c(C)c2c(c(C)c1O)CCC(C)(COc1ccc(CC3SC(=O)NC3=O)cc1)O2 (stereo unspecified)
inactive: outcome [3] | max response [4] -17% | outcome [4] | outcome [5] | max response [6] -2.71% and -9.42% | max response [7] -1.07% | outcome [7] | outcome [8, 21] | outcome [9] | Potency [10] | Potency [11] | Potency [12] | Potency [13] | outcome [20, 21] | Potency [16] | Potency [17] | Potency [18] | Potency [19]
active: Potency [2] 6.75 µM
16.8 µM (active) and inactive: Potency [15]
